High-throughput results (PubChem)
TDP1 cell noCPT – qHTS for Inhibitors of human tyrosyl-DNA phosphodiesterase 1 (TDP1): qHTS in cells in absence of CPT; Potency, µM (doses to about 46.2 µM), inactives show at the highest dose activity change, negative = growth inhibition, actives largely listed as inhibitors; hit rate 15% among 420,000; DT40 Tdp1-/- hTDP1 cells, no CPT, ATP luminescence, 48 h; further: potency means the concentration at half of the fitted maximal effect; nearly all actives have a fitted effect of over 55% in size
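Luminescent ATP content (CellTiter-Glo) served as the growth readout. Knockout chicken DT40 cells expressing human TDP1 were exposed to compounds without camptothecin for a minimum 48 hr at 37 °C.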
HT1080NT lethal – kills 2HG-producing HT-1080-NT fibrosarcoma cells. hit rate 1.6% among 360,000. Potency, µM (highest dose often 46.1 µM), inactives show top-dose activity, negative = less viability, usual class: cytotoxic. HT-1080-NT fibrosarcoma viability, CellTiter-Glo ATP luminescence, 48 h;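 further: NT is the 2HG producing partner of a matched IDH1 knockdown line; potency means the concentration at half of the fitted maximal effect; 0% = DMSO-treated cells and -100% = media-only wells without cells; nearly all actives have a fitted effect of over 55% in size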
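Fibrosarcoma NT cells, 750 per well in 5% FBS RPMI, were exposed to compound for 48 hours. Viability: CellTiter-Glo luminescence.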
IL-1B inflam inh – inflammasome signaling inhibition, IL-1 beta readout; THP-1 LPS/ATP IL-1B secretion, AlphaLISA, 16 h; hits give low values; hit rate 4.7% among 360,000; AID 743279; activity change, % at 57.5 µM; in the data active means activity change below about -50%; inconclusive means mostly about -30% to -49%
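Secreted IL-1B measured by AlphaLISA bead assay after 16 h compound exposure of THP-1 cells; compounds (final up to 57.5 uM) added 1 h before LPS (250 ng/mL) and ATP (1.25 mM) stimulation; lower signal means less secretion.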
TDP1 cell CPT – DT40-hTDP1 cell growth loss with CPT | chicken DT40 Tdp1-/-;hTDP1 cells + 20 nM CPT, ATP luminescence, 48 h | Potency, µM (top dose mostly 46.2 µM), without a hit: top-dose activity change, negative = growth inhibition, usual class: inhibitors | hit rate 12% among 420,000 | AID 686979; further: potency means the concentration at half of the fitted maximal effect; nearly all actives have a fitted effect of over 55% in size
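Chicken DT40 Tdp1-/- cells stably complemented with human TDP1 were seeded at 400 cells/well in medium containing 20 nM camptothecin, exposed to pin-transferred compounds, and grown at 37 °C for at least 48 hr. Viability was read as ATP luminescence.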
HT1080 IDH1KD tx – HT-1080 IDH1 knockdown cell toxicity (counter line). HT-1080 IDH1 knockdown viability, ATP luminescence, 48 h. Potency, µM (doses to about 46.1 µM), for the others: at the top dose activity, negative = toxicity, hits mostly cytotoxic. hit rate 2% among 360,000. AID 686971;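 further: potency means the concentration at half of the fitted maximal effect; 0% = DMSO wells and -100% = cell-free medium wells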
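Using the IDH1-knockdown HT-1080 line run in the same batch and compound series as the NT line, viability after 48 h at 37 °C was determined by CellTiter-Glo luminescence and expressed as % activity.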
The depositor's hits bear a star; ? = inconclusive; nt = no result shown. Compounds with a hit are over-represented: about 19% of the library has one in this group of screens. Unless noted, the call rests on the fitted dose curve; in most records, active means well fitted curve in the direction sought with a large enough effect; inconclusive means small, poorly fitted or top-dose-only effect, or another doubt; inactive means no such curve, though single readings can be large; an effect the other way counts as inactive or inconclusive. Unless noted, on the % scale 0 is the no-effect control and ±100 the full control effect.

SMILES | TDP1 cell noCPT | HT1080NT lethal | IL-1B inflam inh | TDP1 cell CPT | HT1080 IDH1KD tx
CN(C)c1nc(OCCNC(=O)Nc2ccccc2)nc(N2CCCCC2)n1 | -15.5% | -18.7% | -20.3 | 7.5% | -10.0%
COc1ccc(-c2ccc(CCC(=O)O)n2-c2ccc(Cl)cc2C)cc1 | -17.9% | nt | nt | -5.0% | nt
CC(=O)N1c2c(cc(Br)cc2S(=O)(=O)N2CCOCC2)CC1C (stereo unspecified) | -12.0% | 9.0% | -4.5 | -3.6% | 1.9%
O=C(Cc1csc(NC(=O)Nc2cccc(Cl)c2)n1)NCc1ccccn1 | 2.59µM* | -0.1% | -6.3 | 2.06µM* | -11.1%
O=S(=O)(c1ccc(Cl)s1)N1CCN(Cc2ccccc2)CC1 | 16.4µM* | 8.8% | 19.6 | ? | 7.8%
CC(=O)N1CCOc2ccc(S(=O)(=O)N3CCC(C(=O)Nc4ccc(F)cc4)CC3)cc21 | -20.0% | -9.9% | 6.8 | -20.3% | -9.0%
Cc1cc(C)cc(OCCSc2nc3ccc(NC(=O)c4cccs4)cc3s2)c1 | 20.6µM* | nt | nt | ? | nt
O=C(COC(=O)COc1ccccc1F)NCc1ccco1 | -7.9% | 3.5% | 12.8 | 1.2% | 9.0%
O=c1[nH]c(Cc2ccccc2Cl)nc2ccccc12 | -13.8% | 1.0% | 12.5 | -4.7% | -1.2%
CN(C)c1ccc(N2C(=O)CC(Sc3ccccc3C(=O)O)C2=O)cc1 (stereo unspecified) | ? | 6.0% | 0.0 | 13µM* | 8.1%
CSc1ncnc2c1ncn2CCCNC1CCN(Cc2ccccc2)CC1 | 23.1µM* | -3.9% | ? | ? | -27.1%
CC1(Cc2ccc3c(c2)OCO3)C(=O)Nc2c(Cl)ccc(Cl)c21 (stereo unspecified) | 23.1µM* | -0.7% | 37.6 | ? | ?
Cc1nc(C)c(C(=O)N2CCCC(C(=O)c3ccc(Cl)cc3C)C2)s1 (stereo unspecified) | ? | -2.1% | 17.4 | 18.4µM* | -1.6%
CC(C)c1ccc(C(=O)Nc2ccc(N3CCOCC3)cc2)cc1 | 20.6µM* | ? | 6.8 | 18.4µM* | ?
CCOc1ccc2nc(NC(=O)c3cccc(-c4cc5ccccc5oc4=O)c3)sc2c1 | 23.1µM* | 13µM* | -20.5 | ? | 16.4µM*
COc1ccc(-c2cc(C(=O)NCc3ccc(C(F)(F)F)cc3)[nH]n2)c(C)c1 | ? | ? | -29.1 | ? | ?
COC(=O)C[C@H]1CC[C@@H](NC(=O)C2CC2)[C@@H](CO)O1 | 13.8% | 17.2% | 51.9 | -3.9% | 14.5%
CC(C)(C)n1nnnc1C(c1cccs1)N(Cc1ccc(Cl)cc1)CC1CCCO1 (stereo unspecified) | 16.4µM* | -25.7% | 0.0 | 20.6µM* | ?
COc1ccc(N2CCN(C(=O)c3ccc(CNS(=O)(=O)c4cccc(OC)c4)cc3)CC2)cc1 | 23.1µM* | -6.1% | -84.3* | 9.2µM* | ?
CCOc1ccc2nc(NC(=O)c3cccc(N4C(=O)CCC4=O)c3)sc2c1 | ? | 11.4% | -8.7 | -20.4% | 0.0%
COc1ccc2cc(C3=CC(=O)CC(C)(C)C3=O)ccc2c1 | ? | -11.9% | 18.3 | -25.7% | -4.2%
O=C(NCCCN1CCOCC1)c1ccc(Cl)cc1 | -17.6% | nt | nt | 12.0% | nt
O=C(O)c1ccc([N+](=O)[O-])c(CS(=O)(=O)c2ccccc2)c1 | 3.2% | -2.5% | 2.3 | -1.3% | 2.4%
Cc1nn(Cc2ccc(Cl)cc2)c(C)c1NC(=O)c1cc(C(C)C)on1 | 14.6µM* | ? | 13.3 | 20.6µM* | -20.2%
Cc1nnc(SCC(=O)NC2CCCCC2)[nH]c1=O | -14.3% | 1.4% | -1.6 | -23.3% | 1.4%
SMILES | TDP1 cell noCPT | HT1080NT lethal | IL-1B inflam inh | TDP1 cell CPT | HT1080 IDH1KD tx
COc1ccc(S(=O)(=O)N2CCCc3ccccc32)cc1OC | -16.0% | -20.7% | 52.6 | ? | ?
Fc1cccc(/C=N/Nc2ncnc3nc[nH]c23)c1 | -18.0% | -2.4% | -97.5* | -3.0% | -18.6%
Nc1nc2ccccc2n1CCOc1ccc(F)cc1 | 23.1µM* | ? | -51.0* | ? | ?
COC(=O)[C@]12CCCCC=C1N(Cc1ccc3c(c1)OCO3)C(=O)[C@H](CC(=O)N1CCN(C(=O)c3ccco3)CC1)C2 | ? | 22.5% | -55.9* | ? | 14.1%
Cc1cccn2c(=O)c(/C=C(\C#N)C(=O)NCc3ccco3)c(N3CCCC(C)C3)nc12 (stereo unspecified) | ? | 21.7% | -53.5* | ? | 13.6%
CC(=O)Nc1cccc(NC(=O)COC(=O)CO/N=C(\C)c2ccc3c(c2)OCO3)c1 | 21.6% | -7.6% | 11.0 | 19.0% | 5.1%
CCOC(=O)c1ccc(NC(=O)Nc2cccc(OCc3cc(=O)n4ccc(C)cc4n3)c2)cc1 | ? | nt | nt | -27.4% | nt
c1ccc2c(c1)[nH]c1c(N3CCOCC3)ncnc12 | 12.6µM* | -20.7% | -17.0 | 16.4µM* | -22.6%
COc1ccc(OC)c(NC(=O)CC2SC(=Nc3ccccc3)N(CCc3ccccn3)C2=O)c1 (stereo unspecified) | ? | -16.7% | ? | 23.1µM* | -18.9%
